# According to PubChem BioAssay (NCI):
# Compounds without any hit were thinned out: in the full panel of roughly 79,000, 15% have a hit. A number with no mark means an inactive call. Active and inactive are the calls of the source. Rule as the data show it: active = growth inhibition above about 70%; inactive = the rest.
# Experiments:
# [1] = NCI Yeast Anticancer Drug Screen. Data for the rad52 strain (AID 147);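 also: 0% = growth of vehicle-treated control cultures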; conditions: S. cerevisiae rad52 mutant growth inhibition, active compounds read high
# Summary of the method: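 The repair-mutant yeast strain was incubated with compounds, then growth was read and inhibition derived relative to vehicle.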
# [2] = NCI Yeast Anticancer Drug Screen. Data for the wt1 strain (AID 149);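 also: 0% = growth of vehicle-treated wt1 cultures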; conditions: S. cerevisiae wt1 strain (SPY 50644) growth inhibition, active compounds read high
# Summary of the method: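 Vehicle-normalised growth inhibition; strain wt1; compound exposure.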
# [3] = NCI Yeast Anticancer Drug Screen. Data for the rad50EPP+ strain (AID 151);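 also: 0% = growth of vehicle-treated control cultures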; conditions: S. cerevisiae rad50 mutant strain, active compounds read high
# Summary of the method: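 Vehicle-normalised growth inhibition; rad50EPP+ yeast strain, altered in DNA damage repair, compound-treated.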
# [4] = NCI Yeast Anticancer Drug Screen. Data for the mgt1 strain (AID 153); conditions: S. cerevisiae mgt1 mutant growth inhibition, active compounds read high
# Summary of the method: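 Vehicle-normalized growth inhibition is determined in mgt1 yeast, a strain selected for a defined alteration in DNA repair or cell cycle control.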
# [5] = NCI Yeast Anticancer Drug Screen. Data for the rad50 strain (AID 155);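 also: 0% = growth of vehicle-only cultures of the same strain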; conditions: S. cerevisiae rad50 strain growth inhibition, active compounds read high
# Summary of the method: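 A DNA repair-deficient yeast mutant serves as the test organism; compound-induced growth inhibition is calculated against vehicle-treated cells.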
# [6] = NCI Yeast Anticancer Drug Screen. Data for the mec2-1 strain (AID 157); conditions: S. cerevisiae mec2-1 strain, active compounds read high
# Summary of the method: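 Mutant yeast (mec2-1) grown with compound; growth inhibition relative to vehicle control reported.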
# [7] = NCI Yeast Anticancer Drug Screen. Data for the rad14 strain (AID 159);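 also: 0% = growth of vehicle-treated control cultures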; conditions: S. cerevisiae rad14 strain growth inhibition, active compounds read high
# Summary of the method: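 Vehicle-treated cultures served as the baseline for growth inhibition of a DNA repair-mutant yeast strain exposed to each compound.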
# [8] = NCI Yeast Anticancer Drug Screen. Data for the sgs1 mgt1 strain (AID 161);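 also: 0% = growth of cultures given vehicle only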; conditions: S. cerevisiae sgs1 mgt1 strain, active compounds read high
# Summary of the method: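 Yeast cells carrying a defined DNA-repair defect were exposed to test compounds. Growth inhibition was measured relative to vehicle-treated controls.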
# [9] = NCI Yeast Anticancer Drug Screen. Data for the CLN2oe strain (AID 163);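 also: 0% = growth of vehicle-only control cultures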; conditions: S. cerevisiae CLN2oe strain, active compounds read high
# Summary of the method: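 Compounds are applied to yeast harbouring a defined cell-cycle control change; reduced growth compared with vehicle-treated controls gives the value.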
# [10] = NCI Yeast Anticancer Drug Screen. Data for the cln2 rad14 strain (AID 165);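 also: 0% = growth equal to vehicle treated cultures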; conditions: S. cerevisiae cln2 rad14 strain, active compounds read high
# Summary of the method: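 Readout is yeast growth inhibition versus vehicle-treated controls, using a strain with cln2 and rad14 alterations exposed to compound.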
# [11] = NCI Yeast Anticancer Drug Screen. Data for the bub3 strain (AID 167); conditions: S. cerevisiae bub3 mutant strain, active compounds read high
# Summary of the method: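 Inhibition values come from growth of compound-treated mutant yeast normalised to vehicle-treated controls.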
# [12] = NCI Yeast Anticancer Drug Screen. Data for the wt2 strain (AID 169);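 also: 0% = growth of vehicle-treated yeast cultures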; conditions: S. cerevisiae wt2 strain growth inhibition, active compounds read high
# Summary of the method: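 Against vehicle-treated controls, the growth of yeast exposed to each compound was compared, and the inhibition was recorded.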
# [13] = NCI Yeast Anticancer Drug Screen. Data for the mlh1 strain (AID 171);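 also: 0% = growth of vehicle-treated control cultures of the same strain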; conditions: S. cerevisiae mlh1 strain growth inhibition, active compounds read high
# Summary of the method: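 Measured: yeast growth. Reference: vehicle-treated controls. Organism: strain with a defined alteration affecting DNA damage repair or cell cycle control, treated with compound.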
# [14] = NCI Yeast Anticancer Drug Screen. Data for the sgs1 strain (AID 173);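 also: 0% = growth of vehicle-only control cultures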; conditions: S. cerevisiae sgs1 mutant, active compounds read high
# Summary of the method: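 Each compound was added to cultures of the altered yeast strain. Growth was recorded, and inhibition was derived by comparison with vehicle controls.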
# [15] = NCI Yeast Anticancer Drug Screen. Data for the rad18 strain (AID 177); conditions: S. cerevisiae rad18 mutant growth inhibition, active compounds read high
# Summary of the method: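 Vehicle-treated cultures served as the baseline for scoring compound-induced growth inhibition in DNA-repair-mutant yeast.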
# [16] = NCI Yeast Anticancer Drug Screen. Data for the mlh1 rad18 strain (AID 175); conditions: S. cerevisiae mlh1 rad18 strain growth inhibition, active compounds read high
# Summary of the method: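 Genetically defined yeast (DNA repair-deficient) exposed to compounds; growth inhibition determined relative to vehicle.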
# [17] = at 5.0 µM (retest, dose inferred, filed as 0.5)
# [18] = at 50.0 µM (retest, dose inferred, filed as 5.0)
smiles,measurement,setting,value
c1ccc(Cc2cc(-c3ccccc3)n[nH]2)cc1,growth inhibition,[1]; at 1.2 µM,-7%
same,growth inhibition,[1]; at 3.7 µM,-5%
same,growth inhibition,[1]; at 11.0 µM,-12%
same,growth inhibition,[1]; at 33.0 µM,0%
same,growth inhibition,[1]; at 100.0 µM,59%
same,growth inhibition,[2]; at 1.2 µM,-6%
same,growth inhibition,[2]; at 3.7 µM,-10%
same,growth inhibition,[2]; at 11.0 µM,-15%
same,growth inhibition,[2]; at 33.0 µM,-16%
same,growth inhibition,[2]; at 100.0 µM,44%
same,growth inhibition,[3]; at 1.2 µM,-3%
same,growth inhibition,[3]; at 3.7 µM,1%
same,growth inhibition,[3]; at 11.0 µM,5%
same,growth inhibition,[3]; at 33.0 µM,22%
same,growth inhibition,[3]; at 100.0 µM,58%
same,growth inhibition,[4]; at 1.2 µM,-4%
same,growth inhibition,[4]; at 3.7 µM,-8%
same,growth inhibition,[4]; at 11.0 µM,-11%
same,growth inhibition,[4]; at 33.0 µM,8%
same,growth inhibition,[4]; at 100.0 µM,50%
same,growth inhibition,[5]; at 1.2 µM,-10%
same,growth inhibition,[5]; at 3.7 µM,-19%
same,growth inhibition,[5]; [17],-136%
same,growth inhibition,[5]; at 11.0 µM,7%
same,growth inhibition,[5]; at 33.0 µM,5%
same,growth inhibition,[5]; [18],31%
same,growth inhibition,[5]; at 50.0 µM,97% (active)
same,growth inhibition,[5]; at 100.0 µM,60%
same,growth inhibition,[6]; at 1.2 µM,2%
same,growth inhibition,[6]; at 3.7 µM,-4%
same,growth inhibition,[6]; [17],-51%
same,growth inhibition,[6]; at 11.0 µM,-23%
same,growth inhibition,[6]; at 33.0 µM,-11%
same,growth inhibition,[6]; [18],-13%
same,growth inhibition,[6]; at 50.0 µM,97% (active)
same,growth inhibition,[6]; at 100.0 µM,43%
same,growth inhibition,[7]; at 1.2 µM,-3%
same,growth inhibition,[7]; at 3.7 µM,-4%
same,growth inhibition,[7]; at 11.0 µM,-7%
same,growth inhibition,[7]; at 33.0 µM,6%
same,growth inhibition,[7]; at 100.0 µM,58%
same,growth inhibition,[8]; [17],-64%
same,growth inhibition,[8]; [18],46%
same,growth inhibition,[8]; at 50.0 µM,89.8% (active)
same,growth inhibition,[9]; at 1.2 µM,-8%
same,growth inhibition,[9]; at 3.7 µM,-8%
same,growth inhibition,[9]; at 11.0 µM,-14%
same,growth inhibition,[9]; at 33.0 µM,0%
same,growth inhibition,[9]; at 100.0 µM,55%
same,growth inhibition,[10]; [17],-72%
same,growth inhibition,[10]; [18],-13%
same,growth inhibition,[10]; at 50.0 µM,70.4% (active)
same,growth inhibition,[11]; at 1.2 µM,-15%
same,growth inhibition,[11]; at 3.7 µM,-5%
same,growth inhibition,[11]; [17],-59%
same,growth inhibition,[11]; at 11.0 µM,9%
same,growth inhibition,[11]; at 33.0 µM,37%
same,growth inhibition,[11]; [18],62%
same,growth inhibition,[11]; at 50.0 µM,93.8% (active)
same,growth inhibition,[11]; at 100.0 µM,80% (active)
same,growth inhibition,[12]; at 1.2 µM,-3%
same,growth inhibition,[12]; at 3.7 µM,-4%
same,growth inhibition,[12]; at 11.0 µM,-7%
same,growth inhibition,[12]; at 33.0 µM,10%
same,growth inhibition,[12]; at 100.0 µM,52%
same,growth inhibition,[13]; at 1.2 µM,4%
same,growth inhibition,[13]; at 3.7 µM,-12%
same,growth inhibition,[13]; at 11.0 µM,-11%
same,growth inhibition,[13]; at 33.0 µM,5%
same,growth inhibition,[13]; at 100.0 µM,55%
same,growth inhibition,[14]; at 1.2 µM,-3%
same,growth inhibition,[14]; at 3.7 µM,-11%
same,growth inhibition,[14]; at 11.0 µM,-5%
same,growth inhibition,[14]; at 33.0 µM,27%
same,growth inhibition,[14]; at 100.0 µM,69%
same,growth inhibition,[15]; at 1.2 µM,-5%
same,growth inhibition,[15]; at 3.7 µM,-4%
same,growth inhibition,[15]; at 11.0 µM,-1%
same,growth inhibition,[15]; at 33.0 µM,19%
same,growth inhibition,[15]; at 100.0 µM,61%
O=C1/C(=C/c2ccccc2)CCCC1CN1CCCCC1 (stereo not drawn),growth inhibition,[1]; at 1.2 µM,13%
same,growth inhibition,[1]; at 3.7 µM,35%
same,growth inhibition,[1]; at 11.0 µM,56%
same,growth inhibition,[1]; at 33.0 µM,72% (active)
same,growth inhibition,[1]; at 100.0 µM,78% (active)
same,growth inhibition,[2]; at 1.2 µM,10%
same,growth inhibition,[2]; at 3.7 µM,19%
same,growth inhibition,[2]; at 11.0 µM,28%
same,growth inhibition,[2]; at 33.0 µM,31%
same,growth inhibition,[2]; at 100.0 µM,34%
same,growth inhibition,[3]; at 1.2 µM,-2%
same,growth inhibition,[3]; at 3.7 µM,-1%
same,growth inhibition,[3]; at 11.0 µM,15%
same,growth inhibition,[3]; at 33.0 µM,46%
same,growth inhibition,[3]; at 100.0 µM,51%
same,growth inhibition,[4]; at 1.2 µM,16%
same,growth inhibition,[4]; at 3.7 µM,44%
same,growth inhibition,[4]; at 11.0 µM,59%
same,growth inhibition,[4]; at 33.0 µM,85% (active)
same,growth inhibition,[4]; at 100.0 µM,96% (active)
same,growth inhibition,[5]; at 1.2 µM,13%
same,growth inhibition,[5]; at 3.7 µM,26%
same,growth inhibition,[5]; [17],29%
same,growth inhibition,[5]; at 11.0 µM,39%
same,growth inhibition,[5]; at 33.0 µM,61%
same,growth inhibition,[5]; [18],79% (active)
same,growth inhibition,[5]; at 50.0 µM,72.3% (active)
same,growth inhibition,[5]; at 100.0 µM,68%
same,growth inhibition,[6]; at 1.2 µM,16%
same,growth inhibition,[6]; at 3.7 µM,22%
same,growth inhibition,[6]; [17],32%
same,growth inhibition,[6]; at 11.0 µM,34%
same,growth inhibition,[6]; at 33.0 µM,48%
same,growth inhibition,[6]; [18],74% (active)
same,growth inhibition,[6]; at 50.0 µM,75.2% (active)
same,growth inhibition,[6]; at 100.0 µM,57%
same,growth inhibition,[7]; at 1.2 µM,48%
same,growth inhibition,[7]; at 3.7 µM,70% (active)
same,growth inhibition,[7]; at 11.0 µM,92% (active)
same,growth inhibition,[7]; at 33.0 µM,98% (active)
same,growth inhibition,[7]; at 100.0 µM,98% (active)
same,growth inhibition,[8]; [17],40%
same,growth inhibition,[8]; [18],80% (active)
same,growth inhibition,[8]; at 50.0 µM,85.7% (active)
same,growth inhibition,[9]; at 1.2 µM,40%
same,growth inhibition,[9]; at 3.7 µM,59%
same,growth inhibition,[9]; at 11.0 µM,67%
same,growth inhibition,[9]; at 33.0 µM,80% (active)
same,growth inhibition,[9]; at 100.0 µM,83% (active)
same,growth inhibition,[10]; [17],65%
same,growth inhibition,[10]; [18],69%
same,growth inhibition,[10]; at 50.0 µM,75.4% (active)
same,growth inhibition,[11]; at 1.2 µM,30%
same,growth inhibition,[11]; at 3.7 µM,53%
same,growth inhibition,[11]; [17],12%
same,growth inhibition,[11]; at 11.0 µM,79% (active)
same,growth inhibition,[11]; at 33.0 µM,95% (active)
same,growth inhibition,[11]; [18],83% (active)
same,growth inhibition,[11]; at 50.0 µM,82.9% (active)
same,growth inhibition,[11]; at 100.0 µM,97% (active)
same,growth inhibition,[12]; at 1.2 µM,19%
same,growth inhibition,[12]; at 3.7 µM,31%
same,growth inhibition,[12]; at 11.0 µM,51%
same,growth inhibition,[12]; at 33.0 µM,79% (active)
same,growth inhibition,[12]; at 100.0 µM,87% (active)
same,growth inhibition,[13]; at 1.2 µM,4%
same,growth inhibition,[13]; at 3.7 µM,16%
same,growth inhibition,[13]; at 11.0 µM,26%
same,growth inhibition,[13]; at 33.0 µM,34%
same,growth inhibition,[13]; at 100.0 µM,38%
same,growth inhibition,[14]; at 1.2 µM,29%
same,growth inhibition,[14]; at 3.7 µM,42%
same,growth inhibition,[14]; at 11.0 µM,67%
same,growth inhibition,[14]; at 33.0 µM,86% (active)
same,growth inhibition,[14]; at 100.0 µM,91% (active)
same,growth inhibition,[16]; [17],43%
same,growth inhibition,[16]; [18],75% (active)
same,growth inhibition,[16]; at 50.0 µM,74.7% (active)
same,growth inhibition,[15]; at 1.2 µM,34%
same,growth inhibition,[15]; at 3.7 µM,59%
same,growth inhibition,[15]; at 11.0 µM,74% (active)
same,growth inhibition,[15]; at 33.0 µM,83% (active)
same,growth inhibition,[15]; at 100.0 µM,90% (active)
